Data from PubChem BioAssay AID1240 (Sanford-Burnham Center for Chemical Genomics, 2008).
Screen size: about 50,000 compounds; about 800 (1.6%) showed an effect of 50% or more. The list comes from a sample in which strong results are over-represented; it also holds similar structures and randomly drawn compounds.

Target: Bcl-2-like protein 10 (Homo sapiens) (UniProt Q9HD36)
Experiment: Phenotype converters, Bcl-B/TR3 peptide binding displacement, primary biochemical FP (AID 1240);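 also: 0% = Bcl-B with tracer peptide and DMSO and 100% = tracer peptide lacking Bcl-B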
Details: GST-Bcl-B / FITC-TR3 peptide fluorescence polarization; stronger effect = higher value; compound at 3.75 mg/L

Chain of Bcl-2-like protein 10 (Homo sapiens) (Q9HD36 whole entry, looked up): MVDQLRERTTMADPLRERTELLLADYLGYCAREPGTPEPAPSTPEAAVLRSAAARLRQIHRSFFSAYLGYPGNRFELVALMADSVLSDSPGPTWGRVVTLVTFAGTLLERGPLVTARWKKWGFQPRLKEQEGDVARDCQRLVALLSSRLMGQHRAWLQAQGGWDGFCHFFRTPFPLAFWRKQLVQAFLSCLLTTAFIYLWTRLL

Row | SMILES | displacement
1 | COc1cc(OC)c(OC)cc1/C=N/NC(=O)CSc1nc2ccccc2[nH]1 | 0.1%
2 | O=[N+]([O-])c1ccc(C[n+]2cc(-c3ccc(Cl)c(Cl)c3)n3c2CCC3)cc1 | 9.6%
3 | COC(=O)c1cc(C(=O)N2CCCC2)cc([N+](=O)[O-])c1 | 12.7%
4 | CN(C)c1ccc(/C=N/Nc2cc(N3CCOCC3)ncn2)cc1 | -14.2%
5 | C=CCOc1ccc(/C=C2/C(=O)NN(c3ccc(C)c(Cl)c3)C2=O)cc1OC | 15.5%
6 | Cn1c(/C=C/c2cn(C)c3ccccc23)nc2ccccc2c1=O | 40.9%
7 | Cc1ccc(C=Nc2ccc(F)cc2)o1 | 4.1%
8 | O=C1C(Nc2ccccc2)=CC(c2cccc(F)c2)N1c1ccccc1 (centres undefined) | 14.1%
9 | O=C(COc1ccc(Cl)cc1)Nc1ccc2c(c1)Cc1ccccc1-2 | 5.4%
10 | CC1(C)OC(=O)C(=Cc2ccc(-c3ccc(Cl)cc3Cl)o2)C(=O)O1 | 34.4%
11 | O=C1N=c2ccccc2=C1c1sc(Nc2cccc(Cl)c2Cl)nc1O | 15.8%
12 | Cc1cc(C)cc(N2C(=O)NC(=O)/C(=C\c3ccc([N+](=O)[O-])o3)C2=O)c1 | -3.8%
13 | O=c1nc(/C=C/c2cccc3ccccc23)cc(C(F)(F)F)[nH]1 | 49.7%
14 | CC(=O)Nc1ccccc1NC(=O)COc1ccccc1C | 11.1%
15 | CCc1cc2c(=O)c(-c3nc4ccccc4s3)coc2c(CN(C)C)c1O | -15%
16 | O=c1c2ccccc2nc(/C=C/c2cccc([N+](=O)[O-])c2)n1Cc1ccccc1 | 12.9%
17 | COc1ccc(-c2nc(NC(=O)c3ccccc3F)sc2-c2ccc([N+](=O)[O-])cc2)cc1 | 13.6%
18 | COC(=O)C1=C(C)N(c2ccccc2F)C(=O)/C1=C\c1ccccc1F | 112%
19 | CCOc1ccc(/C=C2/SC(=S)NC2=O)cc1Cl | 11.7%
20 | NS(=O)(=O)c1ccc(-c2ccc(/C=C3\Sc4ccccc4C3=O)o2)cc1 | -71.8%
21 | Cc1ccc(NC(=O)c2cc3cc([N+](=O)[O-])ccc3oc2=O)cc1 | 13.5%
22 | CCC(C)NC(=O)CN(c1ccccc1)S(=O)(=O)c1ccccc1[N+](=O)[O-] (centres undefined) | -8%
23 | COC(=O)c1ccc(-n2c(C)cc(C=C3C(=O)NC(=S)NC3=O)c2C)cc1 | 24.8%

Row | SMILES | displacement
24 | CN1C(=O)NC(=O)/C(=C/c2ccc(-c3ccc(F)cc3)o2)C1=O | 123%
25 | COc1ccc(C(=O)Nc2ccc(Br)cn2)cc1OC | 5.1%
26 | COc1ccc(C2=C/C(=C/c3ccc(OC)c(OC)c3)C(=O)O2)cc1 | 154%
27 | CSc1ccccc1NC(=O)CSc1nc2ccccc2o1 | 18.9%
28 | CCOc1cccc(N2C(=O)NC(=O)/C(=C\c3ccc(Sc4ccccc4)o3)C2=O)c1 | 4%
29 | O=C(NC1CCN(Cc2ccccc2)CC1)c1ccc(F)cc1 | 2.6%
30 | COc1cccc(OCCn2cc(/C=C3/SC(=S)NC3=O)c3ccccc32)c1 | -15.1%
31 | FC(F)(F)c1ccccc1CN1CCN(C2CCCCC2)CC1 | 1.4%
32 | O=C(CN1C(=O)CCC1=O)NCCc1ccccc1 | -5.5%
33 | COc1ccc(Br)cc1C(=O)Nc1ccc(C)cc1[N+](=O)[O-] | 27.4%
34 | O=C1NC(=O)/C(=C\c2ccc(Oc3ccc(C(F)(F)F)cc3[N+](=O)[O-])c(Cl)c2)S1 | 5.5%
35 | CCOC(=O)C(C)Oc1cc2oc(=O)cc(-c3ccccc3)c2cc1CC (centres undefined) | 11%
36 | COc1ccc(C2=C/C(=C\c3ccc(OC(C)=O)c(OC)c3)C(=O)O2)cc1 | 39.4%
37 | C#CCOc1c(Br)cc(/C=C2\C(=O)NC(=O)N(c3ccc(Cl)cc3)C2=O)cc1OC | -0.6%
38 | O=[N+]([O-])c1ccc(/C=N/c2nc3c(s2)CCCC3)cc1 | 6.6%
39 | COc1ccc(C2=C/C(=C/c3ccc(OC)c(Br)c3)C(=O)O2)cc1 | 11%
40 | N#Cc1c(/N=C\c2ccc(N3CCOCC3)c([N+](=O)[O-])c2)sc2c1CCCC2 | 81.3%
41 | C/C(=N\NC(=O)c1cc(C23CC4CC(CC(C4)C2)C3)[nH]n1)c1ccc(N)cc1 | -8.7%
42 | N/C(=N/c1nc2ccccc2o1)NC(=O)c1sc2ccccc2c1Cl | 51.6%
43 | COc1ccc(C2CC(=O)C3=C(C2)Nc2ccccc2NC3c2ccc(NC(C)=O)cc2)cc1OC (centres undefined) | -4.9%
44 | COc1ccc(/C=C2/SC(=S)N(Cc3ccccc3)C2=O)c2ccccc12 | 60.2%
45 | CCOC(=O)c1c(-c2ccccc2)oc2ccc(O)c(CN3CCCC(C)C3)c12 (centres undefined) | 11%
46 | Cc1ccc(OCCCN2CCN(C)CC2)c(C(C)(C)C)c1 | -8%

Row | SMILES | displacement
47 | O=C1C2ON(c3ccccc3)C(c3ccco3)C2C(=O)N1c1ccc(N2CCOCC2)cc1 (centres undefined) | 2.3%
48 | COc1ccc(Br)cc1/C=C/C(=O)Nc1ccc(C)cc1[N+](=O)[O-] | 87.4%
49 | COc1ccc(CC(=O)Nc2cccc(NC(=O)c3cccc(Cl)c3)c2)cc1OC | -0.7%
50 | COc1ccc(NC(=O)c2cc(-c3ccc(OC)cc3OC)nc3ccccc23)c(OC)c1 | -0.8%
51 | COc1ccc(/C=C/C(=O)NC(C)Cc2ccccc2)cc1OC (centres undefined) | -5.6%
52 | COc1ccc(-c2nnc(SCC(=O)Nc3ccc(C)cc3Br)o2)cc1 | 14.5%
53 | COc1cccc(C2C(C(=O)Nc3ccccc3)=C(C)N=c3s/c(=C/c4ccccc4OC)c(=O)n32)c1 (centres undefined) | 12.1%
54 | COc1ccc(Cl)cc1N=Cc1c(O)[nH]c(=O)[nH]c1=O | 10.3%
55 | O=C1C(NC2CCCCC2)=C(N2CCCCC2)C(=O)c2ccccc21 | 7.4%
56 | CN(C)c1ccc(C(O)C(C)(O)c2nc3ccccc3n2C)cc1 (centres undefined) | 6.1%
57 | CCCCc1ccc(-c2csc(/C(C#N)=C/c3ccc(O)c(OC)c3)n2)cc1 | 2.4%
58 | O=C(C1=C(O)C(=O)N(c2nncs2)C1c1ccc(F)cc1)c1cccs1 (centres undefined) | 109%
59 | COc1cc(OC)cc(C(=O)Nc2cc(-c3nc4cc(Cl)ccc4o3)ccc2C)c1 | 110%
60 | CCOc1ccc(/C=C2/SC(NC(C)=O)=NC2=O)cc1 | 132%
61 | CC(=O)NC1=NC(=O)/C(=C\c2ccccc2Cl)S1 | 14%
62 | Cc1ccsc1/C=C(/C#N)c1nc(-c2ccc(Br)cc2)cs1 | 132%
63 | COc1ccc(/C=C2\SC(=S)N(CCC(=O)Nc3ccccc3C)C2=O)cc1OC | 15.4%
64 | Cc1nc2cc(-c3ccco3)[nH]n2c(=O)c1C | 17%
65 | O=c1[nH]c(=O)n(-c2ccccc2F)c(O)c1C=Nc1ccc(Cl)cc1 | -1.4%
66 | O=C(c1cccnc1)N(Cc1ccccc1)Cc1ccccc1 | 6%
67 | O=C(Cn1cc(/C=C2/C(=O)NC(=O)N(c3cccc(F)c3)C2=O)c2ccccc21)Nc1ccccc1 | 116%
68 | O=C(CN(c1ccc(Br)cc1)S(=O)(=O)c1ccccc1)NC1CC2CCC1C2 (centres undefined) | -0.2%
69 | NS(=O)(=O)c1ccc(N/C=C/C(=O)c2ccc(Cl)c(Cl)c2)cc1 | 4.8%

Row | SMILES | displacement
70 | O=C1OC(c2ccccc2F)=N/C1=C\c1cccc(I)c1 | -0.4%
71 | CCOc1ccccc1NC1=CC(=O)CC(c2ccccc2)C1 (centres undefined) | -8.1%
72 | COc1cc(C2/C(=C(\O)c3ccc(F)cc3)C(=O)C(=O)N2c2nncs2)ccc1O (centres undefined) | 8.3%
73 | Cc1nc(-c2ccccc2)nc2[nH]c(-c3ccccc3)cc(=O)c12 | 69.8%
74 | CCOC(=O)C1=C(C)N=c2s/c(=C\c3ccc(NC(C)=O)cc3)c(=O)n2C1c1ccc(OC)cc1 (centres undefined) | 116%
75 | C=CCN1C(=O)/C(=C\c2ccc(-c3cc(Cl)ccc3Cl)o2)SC1=S | 65.4%
76 | O=C1CC(c2ccccc2)CC(O)=C1C=NCc1ccc2c(c1)OCO2 (centres undefined) | -2.5%
77 | CCOc1cc(/C=C2/C(=O)NC(=O)N(c3ccccc3)C2=O)ccc1OCc1ccc([N+](=O)[O-])cc1 | 75.9%
78 | Cc1ccccc1C(=O)Nc1cccc(NC(=O)c2ccc(-c3ccc(Br)cc3)o2)c1 | 21.4%
79 | N#C/C(=C\c1ccc(-c2ccc(Cl)cc2)o1)c1ccc(Cl)cc1 | 123%
80 | O=c1[nH]c(=S)[nH]c(O)c1C=Nc1cc(Cl)ccc1O | 3.2%
81 | O=[N+]([O-])c1ccc(/C=N\Nc2nc(-c3ccccc3)c3cc(Cl)ccc3n2)o1 | -5.3%
82 | CC(=NCCN1CCNCC1)C1=C(O)CC(C)(C)CC1=O | -4.3%
83 | O=C(Nc1ccc2nn(-c3ccc(Cl)cc3)nc2c1)c1cccnc1 | 29.6%
84 | COc1ccc(C2=C/C(=C/c3ccc(Cl)cc3)C(=O)O2)cc1 | -4.1%
85 | Brc1ccc(Nc2nc(-c3ccncc3)nc3ccccc23)cc1 | 44.4%
86 | COC(=O)C1=C(C)N=c2s/c(=C\c3ccc(Cl)cc3)c(=O)n2C1c1ccc(OC)c(OC)c1 (centres undefined) | 9.9%
87 | c1ccc(-c2cc(-c3cc(-c4ccccc4)on3)no2)cc1 | 2.6%
88 | COc1ccc(CN=Cc2c(O)n(-c3cccc(Cl)c3)c(=O)[nH]c2=O)cc1 | 81.4%
89 | COc1ccc(Cc2nnc(NC(=O)Nc3ccccc3)s2)cc1 | 11.9%
